From PubChem BioAssay
Most compounds without a hit are left out; they make up all but 1.7% or so of the library.
IDH1 R132H inh = human IDH1 R132H inhibition. O75874. IDH1-R132H enzyme, NADPH consumption, diaphorase/resazurin fluorescence. Potency, µM (series often up to 76.6 µM), most hits filed as inhibitors. 390,000 tested, 0.093% active. AID 602179; note: nearly all actives have a fitted effect of over 65% in size
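IDH1-R132H (0.5 ug/mL) preincubated 30 min with compound, then NADPH (0.016 mM) and alpha-KG (2 mM) added; 80 min at RT, pH 7.5. Remaining NADPH coupled via diaphorase/resazurin to fluorescence (540/590 nm); concentration-response curves normalized to no-enzyme control.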
TrxR1 inh = rat TrxR1 inhibition; O89049; recombinant rTrxR1, NADPH fluorescence consumption, selenite substrate; Potency, µM (top dose mostly 114 µM), most hits filed as inhibitors; 390,000 tested, 1% active; AID 588453; note: nearly all actives have a fitted effect of over 65% in size
Target sequence (O89049 whole entry, looked up): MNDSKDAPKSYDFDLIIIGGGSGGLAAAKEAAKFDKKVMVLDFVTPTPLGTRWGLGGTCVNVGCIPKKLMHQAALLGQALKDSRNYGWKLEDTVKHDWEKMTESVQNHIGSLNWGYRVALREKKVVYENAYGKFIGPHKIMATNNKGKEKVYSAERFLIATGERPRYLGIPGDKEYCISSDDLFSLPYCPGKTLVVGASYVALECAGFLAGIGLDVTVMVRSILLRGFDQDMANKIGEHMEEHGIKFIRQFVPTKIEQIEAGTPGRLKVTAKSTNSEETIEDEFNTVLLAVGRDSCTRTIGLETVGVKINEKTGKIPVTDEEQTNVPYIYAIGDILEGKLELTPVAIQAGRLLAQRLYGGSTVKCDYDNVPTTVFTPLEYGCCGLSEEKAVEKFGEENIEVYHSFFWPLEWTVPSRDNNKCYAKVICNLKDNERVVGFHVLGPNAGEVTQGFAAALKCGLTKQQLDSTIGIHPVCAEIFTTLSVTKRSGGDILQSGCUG
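Rat TrxR1 (90 nM in the dispensed reagent) was pre-reduced with 400 uM NADPH for 5 min at room temperature, then incubated with compound for 15 min. After 400 uM selenite was added, NADPH fluorescence (Ex 340/Em 450 nm) was followed for 8 min.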
TrxR1 substrate = substrates of rat thioredoxin reductase 1; O89049; purified TrxR1 substrate turnover, NADPH consumption readout; Potency, µM (doses to about 114 µM); 390,000 tested, 0.01% active; note: nearly all actives have a fitted effect of over 50% in size
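Rat TrxR1, dispensed at 90 nM, was prereduced with 400 uM NADPH (final) for 5 min at ~22 deg C, then incubated with compound 15 min before 400 uM selenite. A first-read NADPH fluorescence drop versus no-compound background flagged substrates.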
12-LOX inh = blocks human arachidonate 12S-lipoxygenase | Potency, µM (series often up to 108 µM), usual class: inhibitors | 580,000 tested, 1.1% active | AID 1671190 | purified 12hLO, xylenol orange hydroperoxide absorbance | P18054
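Hydroperoxide product was detected by ferrous iron/xylenol orange as the 573 to 405 nm absorbance ratio. Arachidonic acid at 40 uM (final) was turned over for 30 min at room temperature by 150 nM human 12hLO, pH 7.0 Hepes buffer, after 15 min compound preincubation.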
Apoferritin bind = binds horse apoferritin like a general anesthetic; P02791; apoferritin/1-aminoanthracene competitive binding, fluorescence; Potency, µM (highest dose often 77.5 µM), most hits filed as inhibitors; 350,000 tested, 0.074% active; note: nearly all actives have a fitted effect of over 20% in size
Target sequence (P02791 2-175 limits assumed): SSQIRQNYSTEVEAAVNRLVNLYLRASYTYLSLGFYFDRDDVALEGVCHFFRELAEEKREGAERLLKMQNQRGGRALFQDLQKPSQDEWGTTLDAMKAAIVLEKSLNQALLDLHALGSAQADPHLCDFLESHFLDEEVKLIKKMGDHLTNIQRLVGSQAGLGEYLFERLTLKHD
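Read-out: endpoint 1-AMA fluorescence, excitation 380 nm and emission 535 nm, after compounds sit 10 min at room temperature with 10 uM horse-spleen apoferritin in 50% saturated 1-AMA/PBS. Values come from four-parameter Hill fits.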
Glioma ERSR ind = induces the endoplasmic reticulum stress response in human glioma cells; U87-MG GRP78 promoter luciferase reporter, 16 h; Potency, µM, hits mostly activators; 420,000 tested, 0.02% active; AID 602332; note: series mostly up to about 76 µM; nearly all actives have a fitted effect of over 35% in size
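Stably transfected U87-MG human glioma cells carrying a GRP78-based luminescent sensor were seeded at 1000 cells/well, pin-dosed with compounds and incubated 16 h. Luciferase reagent was then added, and end-point luminescence was read after 10 min at room temperature.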
Numbers stand for hits; - = inactive; ? = inconclusive; . = not tested or not shown; ! = not confirmed by another sample; [ ] = dose if it differs, or a comment. Calls come from the whole dose curve; as a rule, active = well fitted curve in the direction sought with a large enough effect; inconclusive = small, poorly fitted or top-dose-only effect, or another doubt; inactive = no such curve, though single readings can be large; an effect the other way counts as inactive or inconclusive.

SMILES | IDH1 R132H inh | TrxR1 inh | TrxR1 substrate | 12-LOX inh | Apoferritin bind | Glioma ERSR ind
CN(N=O)c1cc(O)ccc1O | . | 0.752µM | - | ? | . | -
CNCc1cn(C[C@H]2CC3CCN2C[C@@H]3C(=O)NCc2ccccc2)nn1 (stereo partly drawn) | . | . | . | - | . | .
CN(C)C(=O)Oc1ccc2c(=O)c(-c3ccccc3)c(C(F)(F)F)oc2c1 | . | . | . | - | . | .
O=C(NC[C@H]1C[C@@H]2CCN1C[C@@H]2CN1CCCCC1)c1ccco1 | . | . | . | - | . | .
CN1C(=O)/C(=C/c2ccc(Cl)s2)C(=O)NC1=S | - | 8.9µM | - | 4.5µM | - | -
CC(C)N(CCNC(=O)CN1CCCC1=O)C(C)C | . | . | . | - | . | .
N#CC(C#N)=C(C#N)c1ccc(Nc2ccccc2)cc1 | - | 7.1µM | - | ? | - | -
C=CCN1CCc2cccc3c2C1Cc1ccc(O)c(O)c1-3 (stereo not drawn) | . | ? | . | ? | - | -
Cc1ccc(/C=C2/C(=O)NC(=O)N(CC3CCCO3)C2=O)s1 (stereo not drawn) | - | 50.1µM | - | ? | - | -
Cc1ccnc(NS(=O)(=O)c2ccc(N=Cc3c(O)n(C)c(=O)n(C)c3=O)cc2)n1 | - | - | - | 5µM | - | -
CCN(CC)c1ccc(C=C2C(=O)NC(=S)NC2=O)cc1 | - | 4.5µM | - | ? | - | -
CN1C(=O)C(=Cc2ccccc2OCc2ccc(Cl)cc2)C(=O)N(C)C1=O | - | - | - | ? | - | -
O=C1CC(=O)N(Cc2ccccc2)C(=S)N1 | - | ? | - | 25.1µM | - | -
O=[N+]([O-])/C=C/c1ccc2c(c1)OCO2 | . | 10µM | - | . | . | -
O=C1NC(=O)C(=Cc2ccc(OCCOc3ccc([N+](=O)[O-])cc3)cc2)C(=O)N1 | - | 35µM | - | ? | - | -
O=C(C1CCCCC1)N1[C@H]2CC[C@@H]1c1cnc(-c3ccccc3)nc1C2 | . | . | . | - | . | .
Cc1ccc(-n2c(/C=C/c3ccccn3)nc3ccccc3c2=O)cc1 | - | - | - | - | - | -
c1ccc(Nc2ccc(Nc3ccccc3)cc2)cc1 | - | - | - | 14µM | . | -
CCN1CCN(c2ccc([N+](=O)[O-])cc2C=C2C(=O)NC(=O)NC2=O)CC1 | - | ? | - | ? | - | -
O=C(NCc1ccccc1)[C@H]1CN2CC[C@H]1C[C@@H]2Cn1cc(CO)nn1 | . | . | . | - | . | .
Cc1ccc(C=C2C(Cl)=C(Cl)C(Cl)=C2Cl)cc1 | - | 3.16µM | - | . | - | -
Cc1ccc(OCCOc2cccc(C=C3C(=O)NC(=O)NC3=O)c2)c(C)c1 | - | 7.9µM | - | ? | ? | -
Cc1ccc2c(Cl)cc(Cl)c(O)c2n1 | - | - | - | ? | - | 28µM!
CN1C[C@H](O)[C@H]2C[C@@H]1c1ccccc1O2 | . | . | . | - | . | .
CCN(CC)C(=O)c1ccc(NC(=O)Cn2nc(-c3ccccc3)c3ccccc3c2=O)cc1 | . | . | . | - | . | .
SMILES | IDH1 R132H inh | TrxR1 inh | TrxR1 substrate | 12-LOX inh | Apoferritin bind | Glioma ERSR ind
CC[C@H]1CN2CC[C@H]1C[C@@H]2CNC(=O)c1ccc(C(F)(F)F)cc1 | . | . | . | - | . | .
CCCCCCCCn1sccc1=O | - | ? | - | 45µM | . | -
O=c1c2ccccc2nc(/C=C/c2ccccc2F)n1-c1ccccc1O | - | - | - | 11µM | - | -
O=C1Nc2ccccc2CC12CCCN2Cc1ccncc1 (stereo not drawn) | . | . | . | -[6.33 µM] | . | .
COc1cc2c(cc1/C=C/[N+](=O)[O-])OCO2 | - | ? | - | - | - | -
O=C1NC(=O)C(=Cc2cc(Cl)ccc2OCc2ccc(C(=O)O)cc2)C(=O)N1 | - | 10µM | - | - | - | -
C/C(=C\c1ccc2c(c1)OCO2)[N+](=O)[O-] | . | . | . | 14µM | . | .
O=C(Cn1cc(C=C2C(=O)NC(=O)NC2=O)c2ccccc21)NCC1CCCO1 (stereo not drawn) | - | -[0.0914 µM] | - | 12.6µM | - | -
COCOC1CCC2C3CCC4=CC(=O)CCC4=C3C=CC12C (stereo not drawn) | - | 39.8µM | - | 25.1µM | . | -
O=c1oc(Cl)c(Cl)c2ccccc12 | - | 7.52µM | - | - | . | -
CCOc1cc(/C=C2\C(=O)NC(=O)N(CCc3ccc(F)cc3)C2=O)ccc1O | - | 11µM | - | ? | - | -
C[N+]12CCC(CC1)C(=C(c1ccccc1)c1ccccc1)C2 | - | - | - | 35µM | - | -
O=C(O)[C@@H]1CCN1 | . | - | - | 25µM | . | -
CCOc1cc(C=C2C(=O)NC(=O)NC2=O)ccc1OS(=O)(=O)c1ccccc1 | - | ? | - | . | ? | -
C[C@]12[C@H](O)CC3C(CC[C@@H]4C[C@@H](O)CC[C@]34C)[C@@]1(O)CC[C@@H]2C1=CC(=O)OC1 (stereo partly drawn) | . | . | . | . | . | -
O=C1C(=O)c2ccccc2-c2ccccc21 | - | 10µM | 3.2µM | - | - | -
COc1ccc2c(c[n+](C)c3c4cc5c(cc4ccc23)OCO5)c1OC | . | ? | ? | 9.68µM! | . | -
C[C@]12CCC3C(CCC4=CC(=O)CC[C@@H]43)C1CCC2O (stereo partly drawn) | . | . | . | . | . | -
O=c1c2ccccc2nc(/C=C/c2ccccc2O)n1-c1ccccc1O | . | . | . | ? | - | .
O=C(c1cn[nH]c1-c1ccc(F)cc1)N1CCC2(CC1)OCCO2 | . | . | . | - | . | .
O=C1C(=O)c2cccc3cccc1c23 | - | - | - | - | - | -
Cc1ccc(/C=C2\C(=O)NC(=O)N(CCc3ccc(F)cc3)C2=O)s1 | - | - | - | ? | - | -
CCCN1CCc2cccc3c2[C@H]1Cc1ccc(O)c(O)c1-3 | - | 24µM | ? | . | . | -
CC1CCN(C(CC(=O)c2ccccc2)C(=O)c2ccccc2)CC1 (stereo not drawn) | - | - | -[2.29 µM] | 8.9µM | . | -
CCOC(=O)[C@]12Cc3ccc(C)cc3[C@H]1N(C1CCCCC1)C(=O)c1cc(OC)ccc12 | . | . | . | 56µM | . | .
SMILES | IDH1 R132H inh | TrxR1 inh | TrxR1 substrate | 12-LOX inh | Apoferritin bind | Glioma ERSR ind
O=C(c1cncnc1)N1C[C@@H]2C[C@H](C1)c1c(-c3ccc4ccccc4c3)ccc(=O)n1C2 | . | . | . | - | . | .
Cn1ccn(C(F)(F)C(F)F)c1=[Se] | . | . | . | - | . | .
CC(C)NC(=O)N1C[C@@H]2C[C@H](C1)c1ccc(C3CCCCC3)c(=O)n1C2 | . | . | . | 32µM | . | .
NC(=O)c1cn(C2OC(CO)C(O)C2O)c2ncnc(N)c12 (stereo not drawn) | - | - | - | 18µM! | - | -
C=CCN1C(=O)/C(=C/c2ccc(Br)s2)C(=O)NC1=S | - | 6.3µM | - | 5.6µM | ? | -
Cc1noc(C(C)N2CCN(C(=O)Cc3ccccc3Cl)CC2)n1 (stereo not drawn) | . | . | . | - | . | .
Cc1ccc(-n2c(/C=C/c3ccco3)nc3ccccc3c2=O)cc1 | . | . | . | 16µM | . | .
CCOc1ccc(C=C2C(=O)NC(=S)NC2=O)cc1OCC | - | 8.9µM | - | ? | . | -
COc1cc(CN2CCNCC2)cc(OC)c1OC | - | - | - | 6.31µM | - | -
